High-throughput results: PubChem BioAssay, Sanford-Burnham Center for Chemical Genomics
Shown are actives, neighbours in structure and some others; about 31% of the full set was active somewhere.
CYP2C19 inhib: blocks human cytochrome P450 2C19; P33261; AID 778; inhibition, % at 5 µM; actives 21% (n = 96,000); CYP2C19 Supersomes, luciferin-H EGE luminescence, 30 min;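 active = CYP2C19 inhibition above a set limit at 5 µM in the primary screen, cut at about 50% in these data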
Target sequence (P33261 whole entry, looked up): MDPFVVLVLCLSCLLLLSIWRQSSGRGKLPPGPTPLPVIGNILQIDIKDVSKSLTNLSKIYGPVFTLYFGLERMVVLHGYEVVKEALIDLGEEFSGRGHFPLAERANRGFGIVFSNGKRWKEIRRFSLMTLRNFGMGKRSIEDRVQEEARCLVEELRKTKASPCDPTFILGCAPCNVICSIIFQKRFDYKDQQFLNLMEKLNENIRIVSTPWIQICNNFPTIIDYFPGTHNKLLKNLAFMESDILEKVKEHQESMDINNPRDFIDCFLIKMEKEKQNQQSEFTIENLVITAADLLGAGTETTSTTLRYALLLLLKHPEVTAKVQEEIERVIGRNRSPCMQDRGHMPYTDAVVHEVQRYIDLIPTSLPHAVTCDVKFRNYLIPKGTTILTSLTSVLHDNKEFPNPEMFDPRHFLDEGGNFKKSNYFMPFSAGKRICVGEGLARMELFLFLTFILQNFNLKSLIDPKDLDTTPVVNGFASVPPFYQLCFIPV
CYP2C9 inh: human CYP2C9 inhibition | P11712 | CYP2C9 Supersomes, luciferin-H conversion, luminescence | inhibition, % at 5 µM | actives 20% (n = 96,000) | AID 777;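 active = blocking of liver enzyme CYP2C9 beyond about 50% at 5 µM, limit read from the data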
CYP2C9 activ: increases human cytochrome P450 2C9 activity; activation factor at 5 µM; actives 1.4% (n = 96,000); P11712; AID 1024; recombinant CYP2C9, luciferin-H conversion, luminescence; stronger effect = higher value; factor 1 = untreated enzyme, 0 = blocked;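 active = activation factor of 2 or more for CYP2C9 at a 5 µM dose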
PLAP act: human PLAP activation. purified PLAP enzyme, luminescent substrate read-out; stronger effect = higher value. actives 1.2% (n = 96,000). activation fold at 20 µM. AID 696. P05187; in the data active = activation fold above about 2
CYP2C19 act: increases human CYP2C19 enzyme activity. P33261. recombinant CYP2C19, luciferin-H EGE luminescence; stronger effect = higher value; 0 = fully inhibited enzyme, 1 = untreated enzyme. activation factor at 5 µM. 96,000 tested, under 10 active;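 active = activation factor of at least 2 at 5 µM in the primary screen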
Of the large screens only hits and unclear results are named; the others gave an inactive call.

COc1ccc(/C=N/NC(=O)CSc2nnc(C)n2-c2ccccc2)c(OC)c1OC	none
CCOc1ccc(Nc2nc3c(c(=O)[nH]2)CCC3)cc1	none
O=[N+]([O-])c1cc(/C=N/OCc2c(Cl)cccc2Cl)ccc1N1CCOCC1	none
O=C(CSc1nnc(Cc2cc(=O)[nH]c(=O)[nH]2)n1-c1ccccc1)NCC1CCCO1 (configuration not stated)	none
COc1ccc(OC)c(NC(=O)C2CCCN(S(=O)(=O)c3cccc4cccnc34)C2)c1 (configuration not stated)	CYP2C19 inhib 68.9
COc1ccc(OCc2nc(N)nc(Nc3ccc(C)cc3)n2)cc1	none
Cn1cc(Cl)c(C(=O)NC2CCCCCC2)n1	CYP2C19 inhib 67
CC(=O)Nc1cc(C(=O)N2CCCC2)ccc1Sc1ccc(Cl)cc1	none
COC(=O)C1(O)CC(CC(C)C)=NN1C(=O)c1ccccc1 (configuration not stated)	none
c1ccc(-c2onc3cc4c(cc23)OCCO4)cc1	CYP2C19 inhib 50.1, CYP2C9 inh 53.9
CCC1CCCCN1C1Sc2ccc(C(=O)OC)cc2NC1=O (configuration not stated)	none
O=C1CC(NCc2ccco2)C(=O)N1CCc1ccccc1 (configuration not stated)	none
CCCc1nnc(SCC(=O)N2CCCCC2)n1CC1CCCO1 (configuration not stated)	none
Cc1cc(=O)oc2cc(OC(=O)CCN3C(=O)c4ccccc4C3=O)ccc12	none
Cc1ccc(NC(=O)CN(C)C(=O)CSc2nc3ccccc3c(=O)n2Cc2ccco2)cc1	CYP2C9 inh 79
COc1ccc(OC)c(S(=O)(=O)Nc2ccc(F)cc2)c1	CYP2C19 inhib 52
CC(C)C(O)(C#CCN1CCCCC1)c1ccccc1 (configuration not stated)	CYP2C19 inhib 72
CC(=O)c1c(N2CCC(C(N)=O)CC2)nc(=S)n(-c2ccccc2)c1C	none
O=S(=O)(NCCOc1ccc(F)cc1)c1ccc2c(c1)OCCO2	CYP2C19 inhib 91.4, CYP2C9 activ 2.4
O=C(c1cccc(-c2nnc(-c3ccccc3)o2)c1)N1CCCCC1	CYP2C19 inhib 55.6, CYP2C9 inh 62.4
O=C(NCCN1CCN(c2ccccc2F)CC1)c1cccn2c(=O)c3ccccc3nc12	CYP2C19 inhib 59.8, CYP2C9 inh 57.3
CNc1oc(-c2ccc(C)cc2)nc1P(=O)(c1ccccc1)c1ccccc1	CYP2C9 inh 81
N#Cc1c(N2CCOCC2)nc(N2CCCCC2)c2c1CCN(C1CCCCC1)C2	PLAP act 2
O=c1cc(-c2ccc3c(c2)OCO3)oc2ccccc12	none
CCOC(=O)N1CCN(C(=O)CCCn2nc(C)c3sc4ccccc4c3c2=O)CC1	CYP2C9 activ 2.4
CCn1c(CNc2ccc(C)cc2C)nnc1SCC(=O)N1CCCc2ccccc21	CYP2C19 inhib 86.4
CC1=C(C)CC(C(=O)NCc2ccc3c(c2)OCO3)C(C(=O)O)C1 (configuration not stated)	none
Cc1c(Br)cc(C(=O)OC2CCN(C)CC2)c(C)c1C	CYP2C9 activ 2.3
CCCCSc1nc2c(c(=O)[nH]c(=O)n2C)n1CCc1ccccc1	none
O=C(OCCNC(=O)c1cc2ccccc2oc1=O)c1cccnc1	none
Cc1cc(O)c(C(C)C)cc1NS(=O)(=O)c1ccccc1	CYP2C19 inhib 86
CCOC(=O)COc1ccc2c(c1)C(=O)CC1(CCCCC1)O2	none
CC(C)(C)NC(=O)C(c1ccccc1F)N(Cc1ccco1)C(=O)c1csnn1 (configuration not stated)	none
CCn1c2ccccc2c2cc(NS(=O)(=O)c3ccc(C)cc3)ccc21	CYP2C19 inhib 54.2, CYP2C9 inh 86.1
CCCCNc1ncnc2c1cnn2-c1ccc(C)cc1C	none
COc1ccc(-c2nc3ccccc3c(C(=O)Nc3ccc(S(=O)(=O)Nc4cc(C)on4)cc3)c2C)cc1	none
COCCCNC(=O)C1CC(=O)N(C2CCCC2)C1 (configuration not stated)	none
Cn1c(CCNC(=O)c2ccccc2F)nnc1SCc1nc2ccccc2c(=O)[nH]1	CYP2C9 inh 64
CCN(CC)S(=O)(=O)c1cccc(NC(=O)COC(=O)CCc2nc3ccccc3s2)c1	CYP2C9 activ 2.3
Cc1ccc(-n2nnnc2SCc2nnc(-c3ccccc3Br)o2)cc1	none
COc1ccc(C(=O)N2c3ccccc3CC2C)cc1OC (configuration not stated)	CYP2C19 inhib 65.7
O=C(OCCNC(=O)c1ccc2ccccc2n1)c1cccnc1	CYP2C19 inhib 90, CYP2C9 inh 66
CC1=CC(c2ccccc2)n2nc(NS(=O)(=O)c3ccc(C)cc3)nc2N1 (configuration not stated)	none
Cc1cc(OCCOc2cccc3cccnc23)cc(C)c1Cl	CYP2C9 activ 2.2
O=C(COC(=O)c1ccccc1OCc1ccc(Cl)cc1)NC1CC1	CYP2C19 inhib 75, CYP2C9 inh 62
COc1ccc(C2(O)CCN(C(=O)Cc3cccnc3)CC2)cc1	CYP2C19 inhib 57.6
Cc1ccc(S(=O)(=O)CC(c2ccccc2)N2CCOCC2)cc1 (configuration not stated)	CYP2C19 inhib 56.8
Nn1c(SCC(=O)NCc2ccccc2)nnc1C1CC1	none
CC(NC(=O)c1cnc2n(c1=O)CCS2)c1ccccc1 (configuration not stated)	none
COc1ccc(NC(=O)c2ccc(-n3cccn3)nc2)cc1	none
COc1ccc(C(=O)CSc2nnc(-c3ccco3)n2CC2CCCO2)cc1 (configuration not stated)	none
CCOc1ccc(OCC)c(NC(=O)Nc2ccc3c(c2)N(C)C(=O)CS3)c1	CYP2C19 inhib 58
CC(C)(C)c1nc(SCC(=O)NCc2ccco2)c2ccccc2n1	CYP2C19 inhib 93.9, CYP2C9 inh 65.4
NS(=O)(=O)c1ccc(NC(=O)CN2CCN(Cc3ccccc3)CC2)cc1	none
C=CCn1c(=O)c2ccccc2n2c(SCC(=O)NCCc3ccccc3)nnc12	CYP2C19 inhib 51
C/C(Cl)=C/CSc1nn2c(=O)c3ccccc3nc2s1	CYP2C19 inhib 74, CYP2C9 inh 82
O=C1c2ccccc2NC(c2ccc(O)cc2)N1Cc1ccco1 (configuration not stated)	CYP2C9 inh 60
COc1ccc(N(Cc2cc3ccc(C)cc3[nH]c2=O)C(C)=O)cc1	none
CC(C)(C)c1cc(C(=O)N2CCN(c3ncccn3)CC2)ccn1	none
CC1CCCC(NC(=O)COC(=O)c2cc(S(=O)(=O)N3CCCCC3)ccc2N2CCOCC2)C1C (configuration not stated)	CYP2C19 inhib 78, CYP2C9 inh 82
O=C(OCc1ccc(Cl)cc1Cl)c1cccnc1Cl	CYP2C19 inhib 74
C=CCN(CC=C)S(=O)(=O)c1ccc2nsnc2c1	none
CC(=O)N1CCN(S(=O)(=O)c2ccc(C)cc2)C1c1ccc(N(C)C)cc1 (configuration not stated)	none
